From PubChem BioAssay
Values joined by “and” are separate entries in the source; they are usually repeats but may differ in a detail not shown here. Identical values can stand only once.

What follows are molecules tested against Dual specificity protein phosphatase 6 (Homo sapiens) (UniProt Q16828) (assay: Primary imaging screen for DUSP6 inhibitors that restore phospho-Erk in transfected HeLa cells, chemical complementation (AID 609;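 further: phospho-Erk level distribution per well compared with pooled transfected vehicle control wells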)). Conditions: HeLa MKP-3 transfected, phospho-Erk imaging KS statistic; at 10 µM; active compounds read high; cells stimulated with TPA for 15 min;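 active means compounds giving at least 50% inhibition in the cell-based MKP-3 phosphatase rescue imaging test; inactive means the rest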.
Dual specificity protein phosphatase 6 (Homo sapiens), sequence (Q16828 whole entry, looked up): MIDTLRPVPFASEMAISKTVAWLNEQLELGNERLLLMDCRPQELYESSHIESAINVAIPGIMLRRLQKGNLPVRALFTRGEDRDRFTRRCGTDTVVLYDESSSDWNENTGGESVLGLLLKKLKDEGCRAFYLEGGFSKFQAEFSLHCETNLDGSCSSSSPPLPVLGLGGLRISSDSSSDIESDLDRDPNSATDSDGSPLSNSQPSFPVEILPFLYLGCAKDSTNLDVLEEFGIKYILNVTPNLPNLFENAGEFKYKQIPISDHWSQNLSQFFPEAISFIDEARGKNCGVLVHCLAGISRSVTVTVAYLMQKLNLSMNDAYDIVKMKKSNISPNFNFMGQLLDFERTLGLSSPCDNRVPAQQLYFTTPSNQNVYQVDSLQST

inhibition, inactive:
CN1Cc2c(N)cccc2C(c2ccccc2)C1 (stereo not given) 3.45%, Cc1cn([C@H]2C=C[C@@H](CO)O2)c(=O)[nH]c1=O 7.39%, COC(=O)c1ccc(N2C(=O)CC(N3CCN(C(=O)c4ccco4)CC3)C2=O)cc1 (stereo not given) 8.31%, C[C@H]1C[C@H]2[C@@H]3CCC4=CC(=O)C=C[C@]4(C)[C@@]3(Cl)[C@@H](O)C[C@]2(C)[C@@]1(O)C(=O)CO -4.44%, CCCC1O[C@@H]2C[C@H]3[C@@H]4CCC5=CC(=O)C=C[C@]5(C)[C@H]4[C@@H](O)C[C@]3(C)[C@]2(C(=O)CO)O1 (stereo not given in full) 13.3%, CNCCC(Oc1ccc(C(F)(F)F)cc1)c1ccccc1 (stereo not given) 12.4%, Clc1ccc(Cn2c(CN3CCCC3)nc3ccccc32)cc1 1.48%, CC(C)NCC(O)COc1ccc(CC(N)=O)cc1 (stereo not given) -2.46%, CC(C)C[C@H]1C(=O)N2CCC[C@H]2[C@]2(O)O[C@](NC(=O)[C@@H]3C=C4c5cccc6[nH]c(Br)c(c56)CC4N(C)C3)(C(C)C)C(=O)N12 (stereo not given in full) 5.42%, CCOC(=O)c1cc2c(=O)n3cccc(C)c3nc2n(CCc2ccccc2)c1=N -16.8%, CC(=O)OCC1=C(C(=O)O)N2C(=O)[C@@H](NC(=O)Cc3cccs3)[C@H]2SC1 17.3%, Cc1cccc(Nc2ccccc2C(=O)O)c1C 19%, CC(COc1ccccc1)N(CCCl)Cc1ccccc1 (stereo not given) 3.59%, Cc1cc(C)nc(NS(=O)(=O)c2ccc(N)cc2)n1 -3.03%, COc1cc(C2C(C#N)=C(N)Oc3cc(N)ccc32)cc(OC)c1OC (stereo not given) 2.92%, CN(C)CCCC1(c2ccc(F)cc2)OCc2cc(C#N)ccc21 (stereo not given) -9.66%, CCCc1cc(=O)[nH]c(=S)[nH]1 15.3%, CN(C)CCOC(C)(c1ccccc1)c1ccccn1 (stereo not given) 33%, CCCCNC(=O)NS(=O)(=O)c1ccc(C)cc1 9.37%, CC(=O)[C@@]1(O)CC[C@H]2[C@@H]3C[C@H](C)C4=CC(=O)C=C[C@]4(C)[C@@]3(F)[C@@H](O)C[C@@]21C 7.39%, O=C1NC(=O)C(c2ccccc2)(c2ccccc2)N1 3.59%, CC(C)(C)NC[C@H](O)COc1nsnc1N1CCOCC1 -10.4%, O=C(O)CCC(=O)Nc1ccc(S(=O)(=O)Nc2nccs2)cc1 1.38%, Cc1cc(C(C)(C)C)cc(C)c1CC1=NCCN1 5.79%, CN(C)CCCN1c2ccccc2Sc2ccccc21 11.3%, Nc1ccc(C(=O)O)c(O)c1 3.59% and 13.3%, CC(=O)[C@H]1CC[C@H]2[C@@H]3CCC4=CC(=O)CC[C@]4(C)[C@H]3CC[C@]12C -0.493%, O=c1n(CCCN2CCN(c3cccc(Cl)c3)CC2)nc2ccccn12 -5.24%, Cn1c(=O)c2c(ncn2CC(O)CO)n(C)c1=O (stereo not given) 3.59%, CC1(C)S[C@@H]2[C@H](NC(=O)Cc3ccccc3)C(=O)N2[C@H]1C(=O)O 5.79%, CN(C)C(=O)Oc1ccc[n+](C)c1 13.3%, CCCOc1ccc2nc(NC(=O)OC)[nH]c2c1 1.48%, OC(CCN1CCCCC1)(c1ccccc1)C1CCCCC1 (stereo not given) 21.2%, O=c1c(O)c(-c2ccc(O)cc2O)oc2cc(O)cc(O)c12 -0.493%, COC(=O)Nc1nc2ccc(C(=O)c3ccccc3)cc2[nH]1 21.2%, CCc1cccc2c3c([nH]c12)C(CC)(CC(=O)O)OCC3 (stereo not given) -0.493%, C[N+](C)(C)CCCCCCCCCC[N+](C)(C)C 7.39%, O=C(c1ccc(F)cc1)C1CCN(CCn2c(=O)[nH]c3ccccc3c2=O)CC1 14.6%, CCN1CCN(C(=O)N[C@@H](C(=O)N[C@@H]2C(=O)N3[C@@H]2SC(C)(C)[C@@H]3C(=O)O)c2ccccc2)C(=O)C1=O 5.42%, Cc1ncc([N+](=O)[O-])n1CCO -5.24%
